Test results as given in PubChem BioAssay (Tox21).
“And” between values parts separate entries of the source, which are not always exact repeats. Equal values may be shown once. Results filed as inconclusive are left out. The source made the active and inactive calls. The call rests on the fitted dose curve; in most records, active means well fitted activation curve with a large enough effect in the repeat runs; inconclusive means weak or mixed curves, or effect the other way; inactive means no such curve, though single readings can be large or run the other way.

Experiment: qHTS assay to identify small molecule agonists of the retinoic acid receptor (RAR) signaling pathway (AID 1159553)
Settings: C3RL4 RARE luciferase reporter, agonist, 6 h; series mostly up to 73.3 µM; activation: at the top concentration
From the text: National Center for Advancing Translational Sciences [NCATS] NIH Chemical Genomics Center [NCGC] U.S. Environmental Protection Agency [EPA] National Institutes of Environmental Health Sciences [NIEHS] National Toxicology Program [NTP] Assay overview: All-trans Retinoic acid (atRA) is the potent natural metabolite of retinol and plays an important role in normal embryonic development and maintenance of cellular phenotype in adult animals. atRA is the activating ligand for the retinoic acid receptors (RARs) which form heterodimers with retinoid X receptors (RXRs) on the retinoic acid response element (RARE). Through activation of the RAR/RXRs nuclear receptors, atRA regulates the transcription of a large number of protein-coding genes and regulatory RNAs. Intracellular levels of atRA are controlled by the retinol signaling pathway (RSP) that regulates the biosynthesis and catabolism of atRA to maintain physiological levels. Chemicals that interfere with the RSP can cause abnormal intracellular levels of atRA and therefore are potential developmental toxicants. To assess compounds for the potential adverse effect on embryonic development through interfering with retinol signaling, a cell-based RARE luciferase reporter gene assay was used. C3RL4 cell line (OARSA/CFSAN/FDA, Laurel, MD) was used to screen Tox21 10K compound library for identifying activators of the RSP.
Assay Protocol Summary: C3RL4 cells were seeded at 1,000/well in 5 uL of assay medium into white solid 1,536-well tissue culture plates (Greiner Bio-One North America Inc. Monroe, NC) using a Multidrop Combi (Thermo Scientific, Waltham, MA) dispenser. After incubation at 37 C and 5% CO2 for an overnight, 23 nL of compounds dissolved in DMSO, positive control or DMSO only were transferred by a Pintool station (Kalypsys, San Diego, CA). After 6 hr incubation at 37 C and 5% CO2, 5 uL of Amplite Luciferase reagent (AAT Bioquest Inc. Sunnyvale, CA) was added to each assay plate using a Flying Reagent Dispenser (FRD) (Aurora Discovery, San Diego, CA). Luminescence was quantified on a ViewLux plate reader (PerkinElmer, Waltham, MA) after 30 min incubation at room temperature.
On the % scale 0 is the no-effect control and ±100 the full control effect; potency means the concentration at half of the fitted maximal effect.

Row | Compound | activation | Potency
1 | O=C1CC[C@@]2(O)[C@H]3Cc4ccc(O)c5c4[C@@]2(CCN3CC2CC2)[C@H]1O5 | 1.02% (inactive) | –
2 | C#CC(O)(C=CCl)CC (stereo not given) | -0.0022% (inactive) | –
3 | O=C(O)c1cc(I)cc(I)c1I | -2.64% [at 94.8 µM] (inactive) | –
4 | COC1=CC(=O)O[C@@H](/C=C/c2ccc3c(c2)OCO3)C1 | -13.7% (inactive) | –
5 | COC(=O)C1(O)c2ccccc2-c2ccccc21 | -2.44% (inactive) | –
6 | C1CS1 | -0.645% [at 94.8 µM] (inactive) | –
7 | Clc1ccc(Cl)c(Cl)c1 | – | inactive
8 | c1ccc2sc(SNC3CCCCC3)nc2c1 | – | 30.3 µM (active) and 68.6 µM (active)
9 | CCOC(=O)c1cncn1C(C)c1ccccc1 (stereo not given) | 0.93% (inactive) | –
10 | CCC[N+](CCC)(CCC)CCC | 0.515% (inactive) | –
11 | ClCc1ccccc1Cl | 0.326% [at 94.8 µM] (inactive) | –
12 | C[C@]12CC[C@H]3[C@@H](CCC4=CC(=O)CC[C@@H]43)[C@@H]1CC[C@@H]2OC(=O)CCc1ccccc1 | -8.44% (inactive) | –
13 | Cc1cnc(C2=NC(C)(C(C)C)C(=O)N2)c(C(=O)O)c1 (stereo not given) | 1.18% (inactive) | –
14 | NNCCO | 0.473% (inactive) | –
15 | C[N+]1(CCC(C(N)=O)(c2ccccc2)c2ccccc2)CCCCC1 | 1.24% (inactive) | –
16 | CCOP(=S)(OCC)SCSc1cc(Cl)ccc1Cl | 0.0523% (inactive) | –
17 | Cc1nc2ccccc2c(=O)n1-c1ccccc1Cl | 1.48% (inactive) | –
18 | CCCC[N+](CCCC)(CCCC)CCCC | -0.118% (inactive) | –
19 | CC(C)(C)NCC(O)c1cc(Cl)c(N)c(C(F)(F)F)c1 (stereo not given) | 2.43% (inactive) | –
20 | O=C(NC(=O)c1cc(F)c(F)cc1Cl)Nc1cc(F)ccc1N1CCC(C(=O)O)CC1 | -0.183% (inactive) | –

Row | Compound | activation | Potency
21 | C=CCc1ccccc1O | 3.06% (inactive) | –
22 | CC1(C)CC(=O)CC(C)(C)N1[O] | 0.208% (inactive) | –
23 | COc1ccc(C(O)(c2cncnc2)C2CC2)cc1 (stereo not given) | -2.07% (inactive) | –
24 | Nc1c(Br)cc(Br)c2c1C(=O)c1ccccc1C2=O | 1.58% [at 34.3 µM] (inactive) | –
25 | O=C(O)C(Cl)(Cl)Br | 0.496% [at 94.8 µM] (inactive) | –
26 | O=C(O)COc1cc(Cl)c(Cl)cc1Cl | – | inactive
27 | COC(=O)Cc1ccccc1 | 0.66% (inactive) | –
28 | N#CC(C#N)=Cc1ccc(O)c(O)c1 | – | 26.6 µM (active)
29 | O=C(O)C(F)(F)C(F)(F)C(F)(F)C(F)(F)C(F)(F)C(F)(F)C(F)(F)C(F)(F)F | -0.0371% (inactive) | –
30 | CC(Oc1cc(Cl)c(Cl)cc1Cl)C(=O)O (stereo not given) | -4.9% (inactive) | –
31 | CCCCOC(=O)CCC(=O)OCCCC | -0.12% (inactive) | –
32 | CCCN(CCOc1c(Cl)cc(Cl)cc1Cl)C(=O)n1ccnc1 | – | inactive
33 | COC1CC(=C(c2cccs2)c2cccs2)C[N+](C)(C)C1 (stereo not given) | 1.95% (inactive) | –
34 | CC(C)c1ccc(NC(=O)N(C)C)cc1 | – | 13.7 µM (active)
35 | CC(C)(C)c1ccc(CCOc2ncnc3ccccc23)cc1 | -1.24% (inactive) | –
36 | CC[N+]1(CCOC(=O)C(O)(c2ccccc2)c2ccccc2)CCCCC1 | 1.01% (inactive) | –
37 | Nc1ccccc1C(=O)OCCc1ccccc1 | – | 173 nM (active) and 122 nM (active)
38 | C=C(Cl)Cl | 1.12% [at 94.8 µM] (inactive) | –
39 | C[C@H](N)[C@H](O)c1ccc(O)c(O)c1 | 4.12% (inactive) | –
40 | CCOc1cccc(C2(N3CCN(c4ccccc4)CC3)CCC(C)CC2)c1 (stereo not given) | 3.79% (inactive) | –
